Measurements reported in PubChem BioAssay (NCI).
This is part of a sample that, as a whole, favours compounds with a hit. Of some 83,000 tested, about 20% had one in any assay.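 Each cell line was grown in a 96-well plate and treated with one concentration of compound for 48 hours. Values below 10 were considered active.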 Values without a mark were called inactive. Activity calls are given as the source filed them.

Tests used:
Test in all cases: NCI-60 one-dose screen, 48 h (100 = growth as untreated, 0 = no growth, -100 = all killed)
Settings in all cases: 10 µM unless noted
HT29 colon = tested on: HT29 colon
SNB-75 CNS = tested on: SNB-75 CNS
SNB-19 CNS = tested on: SNB-19 CNS
U251 CNS = tested on: U251 CNS
PC-3 prostate = tested on: PC-3 prostate
UACC-62 melanoma = tested on: UACC-62 melanoma
LOX IMVI melanoma = tested on: LOX IMVI melanoma
SK-MEL-28 melanoma = tested on: SK-MEL-28 melanoma
EKVX NSCLC = tested on: EKVX NSCLC
SN12C renal = tested on: SN12C renal
UO-31 renal = tested on: UO-31 renal
TK-10 renal = tested on: TK-10 renal
ACHN renal = tested on: ACHN renal
A498 renal = tested on: A498 renal
CCRF-CEM leukemia = tested on: CCRF-CEM leukemia
MOLT-4 leukemia = tested on: MOLT-4 leukemia
SR leukemia = tested on: SR leukemia
CAKI-1 renal = tested on: CAKI-1 renal
SK-MEL-5 melanoma = tested on: SK-MEL-5 melanoma
SK-MEL-2 melanoma = tested on: SK-MEL-2 melanoma

Row | SMILES | growth (HT29 colon) | growth (SNB-75 CNS) | growth (SNB-19 CNS) | growth (U251 CNS) | growth (PC-3 prostate) | growth (UACC-62 melanoma) | growth (LOX IMVI melanoma) | growth (SK-MEL-28 melanoma) | growth (EKVX NSCLC) | growth (SN12C renal) | growth (UO-31 renal) | growth (TK-10 renal) | growth (ACHN renal) | growth (A498 renal) | growth (CCRF-CEM leukemia) | growth (MOLT-4 leukemia) | growth (SR leukemia) | growth (CAKI-1 renal) | growth (SK-MEL-5 melanoma) | growth (SK-MEL-2 melanoma)
1 | C=C(C)[C@H]1CC/C(C)=C/CC[C@]2(C)O[C@H]2CC/C(COC(C)=O)=C\C1=O | 115% | 120% | 108% | 101% | 94.6% | 108% | 88.1% | 116% | 44.3% | 104% | 69.4% | 117% | 98.9% | 91.1% | 103% | 90.2% | 56.7% |  |  | 
2 | COc1cc([C@@H]2c3cc4c(cc3C(O[C@@H]3O[C@@H]5CO[C@@H](c6cccs6)OC5[C@H](O)[C@H]3O)C3COC(=O)[C@@H]32)OCO4)cc(OC)c1O (stereo partly drawn) | -24.8% (active) | -37% (active) | 1.98% (active) | -15.5% (active) | 4.52% (active) | -54.3% (active) | -37.3% (active) | -29% (active) | 12.7% | -9.91% (active) | -72.2% (active) | -54.7% (active) |  | -73.2% (active) | -1.14% (active) | 3.06% (active) |  | -10.3% (active) |  | 
3 | O=C1/C(=C/c2ccc3cccc(Cl)c3n2)SC(=S)N1CCc1ccc(O)cc1 | 107% | 50.7% | 97.5% | 94% |  | 68.4% | 80.7% | 108% | 83.7% | 87.1% | 39.8% | 129% | 82.6% | 58.6% | 6.53% (active) | 48.9% | 79% | 51% | 95.8% | 101%
4 | O=c1ccn(C2OC(CO)C(O)C2F)c(=O)[nH]1 (stereo not drawn) | 104% | 93% | 101% | 113% |  | 92.4% | 106% | 116% | 102% | 102% | 101% | 124% | 107% | 110% | 119% | 168% | 111% | 107% | 107% | 119%
5 | Cc1nn(-c2ccc(Cl)cc2)c2nc3c(nc12)C(=O)c1ccccc1-3 | 65.1% | 95.5% | 87.2% | 47% |  | 55.2% | 51.2% | 28.4% | 49.6% | 78.8% | 110% | 94.1% | 65.1% | -3.2% (active) |  |  |  | 82.9% | 65.8% | 79.7%
6 | O=C(Nc1ncc([N+](=O)[O-])s1)c1cccc([N+](=O)[O-])c1 | 51.4% | 30.3% | 32.8% | 52% |  | 9.35% (active) | 52.1% | 56.8% | 37.9% | 51.1% | 63.4% | 23.4% | 59% | 5.48% (active) | 33% | 27.8% | 39.3% | 40.4% | -14.2% (active) | 16.9%
7 | Cc1cc(CC(=O)O)n(C)c1C(=O)c1ccc(Cl)cc1 | 109% | 121% | 108% | 99.5% | 99.5% |  | 97.9% | 122% | 102% | 109% | 104% | 108% | 101% | 123% | 95.6% | 98.3% | 107% | 96% |  | 115%
8 | C=CCCCCCCCCC(=O)[O][Sn]([CH2]CCC)([CH2]CCC)[CH2]CCC | -76.3% (active) | -98.2% (active) | -79.2% (active) | -74% (active) | -93.5% (active) | -90.4% (active) | -90.9% (active) |  | -55.1% (active) | -82% (active) | -88.7% (active) | -92.2% (active) | -99.6% (active) | -97.3% (active) |  | 4.17% (active) | 8.68% (active) | -89.4% (active) |  | -71.2% (active)
9 | O=C(/C=C/c1cccnc1)NCCCCC1CCCN(C(=O)c2ccccc2)C1 (stereo not drawn) | 32.8% | 87.7% | 53.3% | 43.1% | 47.5% | 87.5% |  | 73.1% | 106% | 38.3% | 39.9% | 103% | 73.7% | 101% | 41.5% | 43.8% | 33% | -15.7% (active) |  | 15.3%
10 | Cc1cc(C(C)(C)C)cc(C)c1CC1=NCCN1 | 105% | 97% | 106% | 106% | 91% |  | 95% | 116% | 89% | 111% | 93% | 113% | 92.8% | 117% | 103% | 93.5% | 94.3% | 85.4% |  | 113%
11 | CCCc1cccc(CCC)c1O | 103% | 118% | 109% | 85.7% |  | 107% | 100% | 117% | 98.9% | 107% | 98% | 116% | 115% | 95.5% | 111% | 105% | 116% | 93.8% | 104% | 133%
12 | Fc1ccc(-c2nnc(/C=C/c3cn(-c4ccccc4)nc3-c3ccccc3)o2)cc1 | 88.5% | 88.2% | 108% | 82.1% | 95.2% |  | 83.5% | 98.9% | 103% | 84.1% | 84.1% | 107% | 90.9% | 111% | 97.1% | 99.3% | 65.7% | 84.3% |  | 103%
13 | NS(=O)(=O)c1ccc(NC2=C(Cl)C(=O)c3ccccc3C2=O)cc1 | 105% | 136% | 101% | 97.5% | 70.1% | 96.2% | 53.7% |  | 107% | 87% | 53.2% |  | 78.3% | 163% | 85.7% | 73.6% |  | 107% |  | 102%
14 | COc1cc(/C=C2\COc3ccc(O)c(O)c3C2=O)cc(OC)c1 | 3.57% (active) | 26.5% | 11.2% | -19.3% (active) | -3.29% (active) | -86.3% (active) | -66.2% (active) | 14.1% |  | -89.7% (active) | -95.6% (active) | 16.3% | -85.7% (active) | 112% | 3.2% (active) | -24.3% (active) | -13.6% (active) | 4.89% (active) |  | 
15 | CCOc1nc(-c2ccccc2)cc2c(O)c(C(=O)n3nc(C)cc3C)[nH]c(=O)c12 | 104% | 94.4% | 102% | 99.5% | 101% | 110% |  | 109% |  | 101% | 96% | 108% | 100% | 101% | 96.5% | 99% | 96.2% | 119% |  | 
16 | O=C(CCc1nnc2sc(Cc3ccccc3Cl)nn12)c1nc2ccccc2[nH]1 | 99.4% | 78.7% | 96.2% | 97% |  | 83.9% | 87.9% | 110% | 91.7% | 91.8% | 63% | 144% | 84.7% | 92.3% | 96.1% | 72.9% |  | 89% | 91.8% | 93%
17 | CCN(CC)CCCCNc1c2ccccc2[n+](C)c2c1[nH]c1ccccc12 | 0.443% (active) | -49.8% (active) | -22.7% (active) | 0.218% (active) |  | -69.6% (active) | -5.07% (active) | -90.4% (active) | -20.3% (active) | -2.39% (active) | 22.2% | -12.1% (active) | 27.9% | -11.8% (active) | -33.1% (active) | -4.88% (active) | -37.3% (active) | 81% | -69.9% (active) | -90.7% (active)
18 | O=C1OCC/C1=C\OCCCO/C=C1\CCOC1=O | 105% | 97.1% | 104% | 99.6% |  | 91% | 98.8% | 125% | 101% | 99.3% | 90.7% | 110% | 103% | 119% | 107% | 111% |  | 106% | 105% | 104%
